From PubChem BioAssay (Tox21)
Values joined by “and” are separate entries in the source; they are usually repeats but may differ in a detail not shown here. Equal values may be shown once. Records with an inconclusive call do not appear. Some compounds were tested as several samples or in several runs, with calls that do not always agree. Active and inactive are the calls of the source. Unless noted, calls follow the shape of the dose curve; as a rule, active = well fitted curve in the direction sought with a large enough effect in the repeat runs; inconclusive = weak or mixed curves; inactive = no such curve, though single readings can be large; an effect the other way counts as inactive or inconclusive.

Experiments:
[1] = qHTS assay for small molecule agonists of the p53 signaling pathway - cell viability (AID 651633; calls by dose curve; also: nearly all actives have a fitted effect of over 30% in size; also: potency is read from the fitted curve at half-maximal effect)
Method in brief: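 Viability counter-read: CellTiter-Glo luminescence (30 min, room temperature) in the same p53RE-bla plates. These plates had been exposed to compounds for 16 h at 37 C.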

[2] = qHTS assay for small molecules that induce genotoxicity in human embryonic kidney cells expressing luciferase-tagged ATAD5 - cell viability (AID 651634; calls by dose curve; also: nearly all actives have a fitted effect of over 25% in size; also: potency is read from the fitted curve at half-maximal effect)
Method in brief: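 Live-cell protease activity (CellTiter-Fluor, fluorescence) indicates viability. HEK293T cells with luciferase-tagged ATAD5; 15.5 hr compound treatment at 37C.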

[3] = qHTS assay for small molecule disruptors of the mitochondrial membrane potential - cell viability (AID 720634; calls by dose curve; also: nearly all actives have a fitted effect of over 20% in size; also: potency is read from the fitted curve at half-maximal effect)
Method in brief: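 Human hepatoma HepG2 cells were treated for 1 hr with test chemicals, then given m-MPI dye and CellTiter-Glo. Cell viability reflects luminescence proportional to cellular ATP.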

[4] = qHTS assay to test for compound auto fluorescence at 590 nm (red) in HepG2 cells (AID 720674)
Method in brief: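 We screened compounds on adherent HepG2 cells, incubating them for an hour at 37 C in 5% CO2 before reading emission at 590 nm under 540 nm excitation; values reflect equivalence to Rose Bengal sodium fluorescence.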

[5] = qHTS assay to test for compound auto fluorescence at 460 nm (blue) in HEK293 cells (AID 720678)
Method in brief: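 Blue read-out at excitation 405 nm and emission 460 nm follows overnight compound exposure of HEK293 cells at 37C in 5% CO2. Activity is given as auto fluorescence equivalency to triamterene.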

[6] = qHTS assay to test for compound auto fluorescence at 590 nm (red) in HEK293 cells (AID 720679)
Method in brief: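 Red channel, Ex/Em 540/590nm; signal expressed as equivalency to Rose Bengal sodium. HEK293, 2,000 cells/well, 10% dialyzed FBS; 23 nL compound pinned after 4-5 hr attachment; overnight 37C/5% CO2 before reading.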

[7] = qHTS assay to test for compound auto fluorescence at 535 nm (green) in HEK293 cells (AID 720680)
[8] = qHTS assay to test for compound auto fluorescence at 460 nm (blue) in HEK293 cell free culture (AID 720681)
Method in brief: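 Blue fluorescence (Ex 405/Em 460 nm, triamterene-equivalent) was read immediately after pin transfer of compound or DMSO into medium (DMEM, 10% FBS) without cells.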

[9] = qHTS assay to test for compound auto fluorescence at 535 nm (green) in HEK293 cell free culture (AID 720682)
Method in brief: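 Each library compound, or DMSO control, is added by pintool to medium alone, comprising DMEM and 10% FBS. Emission at 535 nm following 485 nm excitation is quantified against fluorescein.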

[10] = qHTS assay to test for compound auto fluorescence at 590 nm (red) in HEK293 cell free culture (AID 720683)
Method in brief: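 Red-channel autofluorescence of compounds in culture medium (DMEM, 10% FBS), no cells, measured at 540/590 nm. Rose Bengal sodium is the reference fluorophore for equivalence.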

[11] = qHTS assay to test for compound auto fluorescence at 590 nm (red) in HepG2 cell free culture (AID 720684)
Method in brief: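 Steps: dispense MEM/10% FBS medium, no cells; pin compound or DMSO vehicle; read red channel, Ex/Em 540/590 nm. Output given as Rose Bengal sodium equivalents.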

[12] = qHTS assay to test for compound auto fluorescence at 460 nm (blue) in HepG2 cell free culture (AID 720685)
Method in brief: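 Compound (23 nL) or DMSO pinned into cell-free MEM with 10% FBS; blue fluorescence read at 405/460 nm excitation/emission, expressed as auto-fluorescence equivalency to triamterene.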

[13] = qHTS assay to test for compound auto fluorescence at 535 nm (green) in HepG2 cell free culture (AID 720686)
[14] = qHTS assay to test for compound auto fluorescence at 460 nm (blue) in HepG2 cells (AID 720687)
Method in brief: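 Blue-channel autofluorescence (Ex/Em 405/460 nm, triamterene-equivalent) was measured after 1 hr compound exposure at 37 C, 5% CO2. Cells were HepG2, plated overnight at 37 C in MEM plus 10% FBS.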

[15] = qHTS assay for small molecule disruptors of the mitochondrial membrane potential (AID 720635); also: potency is read from the fitted curve at half-maximal effect
Method in brief: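 Mitochondrial membrane potential tracked with Mito-MPS dye, red aggregates (ex 540/em 590 nm) against green monomers (ex 490/em 535 nm). Compound treatment 1 hr at 37C, dye 30 min in HepG2.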

[16] = target: Glucocorticoid receptor (Homo sapiens) (UniProt P04150); assay: qHTS assay to identify small molecule antagonists of the glucocorticoid receptor (GR) signaling pathway (AID 720692; active = well fitted inhibition curve with a large enough effect in the signal ratio in the repeat runs, not every such curve was filed as active; the % refers to the signal ratio; also: potency is read from the fitted curve at half-maximal effect)
Method in brief: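 Fluorescence from cleaved LiveBLAzer B/G FRET substrate reports GRE-driven beta-lactamase in HeLa cells; compounds are tested against 5 nM dexamethasone (final) over 18 h at 37 C, substrate incubation 2 h at room temperature.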

[17] = qHTS assay for small molecules that induce genotoxicity in human embryonic kidney cells expressing luciferase-tagged ATAD5 (AID 651632); also: nearly all actives have a fitted effect of over 15% in size; also: potency is read from the fitted curve at half-maximal effect
Method in brief: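 Genotoxicity read-out via ATAD5-luciferase: HEK293T cells, 16 hr compound incubation at 37C, Amplite detection.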

[18] = qHTS assay to test for compound auto fluorescence at 535 nm (green) in HepG2 cells (AID 720675)
[19] = target: Glucocorticoid receptor (Homo sapiens) (UniProt P04150); assay: qHTS assay to identify small molecule agonists of the glucocorticoid receptor (GR) signaling pathway (AID 720691; active = well fitted activation curve with a large enough effect in the signal ratio in the repeat runs, not every such curve was filed as active; the % refers to the signal ratio)
Method in brief: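 Beta-lactamase reporter activity, read as fluorescence intensity, was measured in GR-bla HeLa cells exposed to compounds for 18 h at 37 C and then loaded with LiveBLAzer B/G FRET substrate for 2 h at room temperature.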

Measured: Potency

Chain of Glucocorticoid receptor (Homo sapiens) (P04150 whole entry, looked up): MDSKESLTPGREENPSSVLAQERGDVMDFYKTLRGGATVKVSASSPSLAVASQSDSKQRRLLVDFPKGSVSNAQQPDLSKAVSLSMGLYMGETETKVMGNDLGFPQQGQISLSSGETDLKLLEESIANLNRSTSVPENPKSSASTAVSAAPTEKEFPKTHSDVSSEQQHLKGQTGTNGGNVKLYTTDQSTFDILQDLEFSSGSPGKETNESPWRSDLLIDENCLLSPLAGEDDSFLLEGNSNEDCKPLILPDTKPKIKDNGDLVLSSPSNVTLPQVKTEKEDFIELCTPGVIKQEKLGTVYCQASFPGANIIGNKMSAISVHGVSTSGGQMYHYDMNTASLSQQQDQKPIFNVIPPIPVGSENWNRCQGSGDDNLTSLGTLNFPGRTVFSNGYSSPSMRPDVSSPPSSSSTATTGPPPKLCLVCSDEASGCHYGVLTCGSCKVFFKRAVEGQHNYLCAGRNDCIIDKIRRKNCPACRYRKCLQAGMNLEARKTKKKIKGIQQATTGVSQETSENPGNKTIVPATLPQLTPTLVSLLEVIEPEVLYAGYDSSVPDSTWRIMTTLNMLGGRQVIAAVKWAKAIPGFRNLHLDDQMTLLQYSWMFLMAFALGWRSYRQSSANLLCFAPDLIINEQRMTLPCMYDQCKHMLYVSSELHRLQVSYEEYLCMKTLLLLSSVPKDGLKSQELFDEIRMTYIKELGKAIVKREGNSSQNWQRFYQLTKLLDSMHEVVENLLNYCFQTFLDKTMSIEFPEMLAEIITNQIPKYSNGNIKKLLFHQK

C[N+](C)(C)CC(=O)O
not listed: [15] | [16] | [17] | [18] | [19]
inactive: all other assays above

Nc1ncn[nH]1
not listed: [13] | [17] | [18] | [19]
inactive: all other assays above

CCCCCCCC[N+](C)(CCCCCCCC)CCCCCCCC
active: [1] 10.8 µM and 24.4 µM and 24.3 µM | [2] 21.6 µM and 19.3 µM | [3] 27.3 µM and 54.5 µM | [15] 1.72 µM and 770 nM and 2.43 µM
not listed: [16] | [18] | [19]
inactive: all other assays above

CC(C)(c1ccccc1)c1ccc(O)cc1
active: [15] 3.04 µM and 3.86 µM | [16] 48.6 µM and 54.9 µM
48.2 µM (active) and inactive: [3]
not listed: [1] | [19]
inactive: all other assays above

NN=C(N)N
not listed: [16] | [18] | [19]
inactive: all other assays above

CC(C)COC(=O)c1ccccc1C(=O)OCC(C)C
active: [15] 68.6 µM
not listed: [13] | [18]
inactive: all other assays above

CCOC(=O)c1ccccc1N
not listed: [13] | [17] | [18] | [19]
inactive: all other assays above

OCCOCCO
not listed: [13] | [15] | [18] | [19]
inactive: all other assays above

C[N+](C)(C)CC(=O)[O-]
not listed: [16] | [17] | [19]
inactive: all other assays above

O=[N+]([O-])c1ccc(Nc2ccccc2)cc1
active: [2] 54.5 µM | [3] 61.1 µM | [15] 7.75 µM and 2.73 µM | [16] 49.4 µM
not listed: [7] | [13] | [17] | [18]
inactive: all other assays above

CC(C)(c1ccc(OCC2CO2)cc1)c1ccc(OCC2CO2)cc1 (centres undefined)
active: [1] 61.9 µM and 61.1 µM | [16] 49 µM
not listed: [3] | [15]
inactive: all other assays above

CCCCCCCCCC(CC)c1ccc(S(=O)(=O)O)cc1 (centres undefined)
inactive and 68.6 µM (active): [3]
active: [15] 61.1 µM
not listed: [1] | [2] | [18]
inactive: all other assays above

CCC[CH2][Sn]([Cl])([Cl])[CH2]CCC
active: [1] 2.2 µM and 969 nM | [2] 694 nM and 34.4 nM
not listed: [3] | [15] | [16] | [17] | [18] | [19]
inactive: all other assays above

CCC[CH2][Sn]([Cl])([CH2]CCC)[CH2]CCC
active: [1] 687 nM and 1.22 µM | [2] 612 nM and 3.06 µM | [3] 1.73 µM and 4.86 µM | [15] 61.3 nM and 122 nM
not listed: [16] | [17] | [18] | [19]
inactive: all other assays above

O=S(=O)(O)C(F)(F)C(F)(F)C(F)(F)C(F)(F)C(F)(F)C(F)(F)C(F)(F)C(F)(F)F
inactive and 48.6 µM (active): [1]
not listed: [3] | [15] | [16] | [19]
inactive: all other assays above

CCC(=O)Nc1ccc(Cl)c(Cl)c1
active: [3] 54.5 µM | [15] 31.3 µM and 30.6 µM
not listed: [13] | [16] | [17] | [19]
inactive: all other assays above

C=CC(=O)OCC(CC)(COC(=O)C=C)COC(=O)C=C
active: [1] 35.3 µM | [2] 15.8 µM and 19.3 µM | [15] 62.8 µM
not listed: [7] | [16] | [17] | [19]
inactive: all other assays above

Nc1ccc([N+](=O)[O-])cc1N
active: [2] 54.4 µM | [15] 30.6 µM
not listed: [13] | [16] | [17] | [19]
inactive: all other assays above

Cc1cc(Cl)ccc1N=CN(C)C
not listed: [13] | [16] | [17] | [19]
inactive: all other assays above

CC1CC(=O)O1 (centres undefined)
not listed: [7] | [17] | [19]
inactive: all other assays above

N#Cc1cccnc1
not listed: [13] | [18] | [19]
inactive: all other assays above

Clc1ccccc1-c1nnc(-c2ccccc2Cl)nn1
active: [17] 30.4 µM
not listed: [1] | [3] | [7] | [15] | [16] | [19]
inactive: all other assays above

CCC1(c2ccc(N)cc2)CCC(=O)NC1=O (centres undefined)
not listed: [18]
inactive: all other assays above

CC(C)=CC1C(C(=O)OCN2C(=O)C3=C(CCCC3)C2=O)C1(C)C (centres undefined)
active: [15] 29.8 µM and 54.5 µM
not listed: [3] | [7] | [13] | [16] | [19]
inactive: all other assays above

CCNCC
not listed: [17] | [18] | [19]
inactive: all other assays above

CN(C)c1nc(=O)n(C2CCCCC2)c(=O)n1C
not listed: [7] | [16] | [17] | [18] | [19]
inactive: all other assays above
